High-throughput results: PubChem, several laboratories
ROMK mod – modulates human ROMK potassium channel activity; 2% of 130,000 active; AID 1918; B-score at 10 µM; P48048; Tet-inducible ROMK, thallium flux fluorescence; actives lie on both sides;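 active means signal ratio slope over the read window, or its plate-corrected B-score, at least 3 SD from the plate mean, either direction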;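 further: B-score of the F/F0 ratio slope over 7 to 12 s after thallium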
Cl transport mod – KCC2 (human) Cl- transport modulation. KCC2 cells, thallium flux FluoZin-2 fluorescence. B-score of Tl+ flux slope (higher = more flux/activation; lower = inhibition) at 10 µM. 2.2% of 190,000 active;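 active means thallium flux slope and its plate-corrected score both differing from the plate sample mean at a set confidence after two filtering rounds, in either direction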;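 further: slope of fluorescence scaled to starting intensity during 10 to 20 s after thallium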
Target sequence (Q9H2X9 whole entry, looked up): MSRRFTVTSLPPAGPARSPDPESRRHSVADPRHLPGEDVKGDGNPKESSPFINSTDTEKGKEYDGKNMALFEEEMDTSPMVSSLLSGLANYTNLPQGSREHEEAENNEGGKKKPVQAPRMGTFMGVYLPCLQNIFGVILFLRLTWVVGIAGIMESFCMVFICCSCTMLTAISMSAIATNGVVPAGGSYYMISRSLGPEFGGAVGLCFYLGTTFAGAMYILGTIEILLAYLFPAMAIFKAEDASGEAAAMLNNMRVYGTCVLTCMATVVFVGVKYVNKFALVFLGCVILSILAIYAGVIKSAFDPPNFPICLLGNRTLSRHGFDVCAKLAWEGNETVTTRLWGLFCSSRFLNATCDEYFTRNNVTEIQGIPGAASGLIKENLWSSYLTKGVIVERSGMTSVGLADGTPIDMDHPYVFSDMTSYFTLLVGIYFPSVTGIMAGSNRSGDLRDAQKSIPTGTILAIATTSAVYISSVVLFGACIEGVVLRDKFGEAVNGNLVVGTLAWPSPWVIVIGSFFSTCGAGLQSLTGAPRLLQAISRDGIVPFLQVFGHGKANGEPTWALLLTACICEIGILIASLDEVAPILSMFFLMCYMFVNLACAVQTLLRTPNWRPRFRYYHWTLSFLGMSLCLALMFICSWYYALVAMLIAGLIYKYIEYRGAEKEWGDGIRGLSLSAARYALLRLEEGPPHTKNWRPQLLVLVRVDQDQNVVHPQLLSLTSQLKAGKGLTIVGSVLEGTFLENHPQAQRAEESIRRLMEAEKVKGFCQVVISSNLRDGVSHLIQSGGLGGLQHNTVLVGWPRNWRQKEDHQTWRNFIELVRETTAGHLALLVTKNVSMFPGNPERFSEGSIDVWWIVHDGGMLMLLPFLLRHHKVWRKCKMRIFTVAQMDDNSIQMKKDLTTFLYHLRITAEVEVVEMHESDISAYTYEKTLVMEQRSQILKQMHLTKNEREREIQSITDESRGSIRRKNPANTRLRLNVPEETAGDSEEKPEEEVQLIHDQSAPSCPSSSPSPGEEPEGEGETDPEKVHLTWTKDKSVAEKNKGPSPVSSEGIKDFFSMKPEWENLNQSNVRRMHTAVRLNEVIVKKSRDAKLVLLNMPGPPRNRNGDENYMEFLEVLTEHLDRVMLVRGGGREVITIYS
RAM network inh – yeast RAM network inhibition. S. cerevisiae dse1pr::URA3 reporter, 5-FOA growth OD615, 2 d; analog-sensitive cbk1-as2 kinase mutant strain. inhibition, % at 50 µM. 1.8% of 190,000 active. AID 868;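 active means inhibition above a set limit, 3 SD over mean compound inhibition, cut at about 8.4% in these data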;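 further: 0% = DMSO-only wells with no growth and 100% = 10 µM 1-NA-PP1 full growth; inhibition rescues growth on 5-FOA so higher OD means more RAM inhibition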
S1P4 antag – human S1P4 receptor antagonism; O95977; S1P4-expressing cells, antagonist mode, reporter read-out; inhibition, % at 4.98 µM; 0.26% of 220,000 active; AID 1510; in the data active means inhibition above about 29%;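 further: 0% = wells stimulated with agonist and 100% = vehicle wells without agonist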
S1P4 ag – activates the human S1P4 receptor. O95977. S1P4-expressing cell line, agonist reporter assay. activation, % at 4.98 µM. 0.35% of 220,000 active; in the data active means activation above about 11%;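 further: 0% = DMSO vehicle and 100% = reference agonist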
S1P3 antagonist – antagonists of human S1P3 receptor; 0.27% of 170,000 active; AID 485; inhibition, % at 4.98 µM; CHO S1P3 NFAT-BLA reporter, FRET fluorescence, antagonist mode;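 active means inhibition above the plate cutoff, the mean inhibition of test wells on that plate plus 3 SD, cut at about 28% in these data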;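 further: cells challenged with S1P at its EC80 of 0.8 µM; blue over green emission ratio from cleaved BLA substrate after 4 h stimulation; 0% = S1P-stimulated wells and 100% = unstimulated DMSO-only wells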
RAM 5-FOA – RAM network inhibition, efflux-deficient strain; 1,200 tested, under 10 active; max inhibition, %; S. cerevisiae efflux-deficient reporter strain, 5-FOA growth OD615, 2 days; AID 1305; shares compounds with RAM network inh; call rule not given here;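 further: plate controls were vehicle for no effect and reference inhibitor for full effect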
KCC2 secondary – confirmation of human KCC2 transport modulators | shares compounds with Cl transport mod | HEK293-KCC2, thallium flux, FluoZin2 fluorescence; stronger effect = higher value | normalised thallium flux (F/F0 slope) at 10 µM | 15% of 3,700 active | AID 1713;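 active means thallium flux slope above the same plate's solvent-only control mean plus 3 SD; inconclusive means the two replicate wells disagree; inactive means no significant difference from solvent-only control wells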
KCC2 bumet counter – thallium flux despite bumetanide block in KCC2 cells, secondary assay 3; shares compounds with Cl transport mod; HEK293-KCC2 + bumetanide/ouabain, thallium flux FluoZin2; stronger effect = higher value; normalized thallium flux at 10 µM; 49% of 3,700 active; AID 1714;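 active means thallium entry rate above the same plate's blocked-transporter control wells by more than 3 SD; inconclusive means the two repeat wells disagree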;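 further: raw slope of fluorescence over initial fluorescence between 10 and 20 s after thallium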
KCC2 secondary2 – confirmation of human KCC2 transport modulators; normalized thallium flux at 10 µM; 23% of 3,700 active; HEK293-KCC2, thallium flux FluoZin2 fluorescence; actives lie on both sides; F/F0 rise rate, 10–20 s post-thallium; shares compounds with Cl transport mod;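 active means thallium flux slope more than 3 SD above or below the plate's solvent-only control mean, mostly below; inconclusive means the two repeat wells disagreed; inactive means no significant shift from solvent-only controls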;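 further: raw slope with 0.1% DMSO as baseline and bumetanide as block control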
HEK293 Tl flux – acts in parental HEK cells, KCC2 counter-screen; 46% of 3,700 active; HEK293 parental cells, thallium flux FluoZin2, ouabain; baseline-ratio fluorescence slope, 10–20 s after thallium; thallium flux rate (normalised fluorescence) at 10 µM; shares compounds with Cl transport mod; AID 1716;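 active means thallium flux rate significantly above the same plate's solvent-only control wells, beyond their mean plus 3 SD; inconclusive means the two replicate wells gave conflicting results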
KCC2 retest ouab – modulates human KCC2 on retest with ouabain | shares compounds with Cl transport mod | HEK293-KCC2, thallium flux FluoZin2 fluorescence; bidirectional: low = inhibitor, high = activator | raw Tl+ flux slope (below DMSO = inhibition, above = activation) at 10 µM | 48% of 3,700 active | AID 1717;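 active means thallium flux slope beyond 3 SD from same-plate DMSO control mean in most replicates, usually higher, sometimes lower; inconclusive means repeat tests gave conflicting results; inactive means no significant difference from controls in most replicates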;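 further: slope of initial-normalized fluorescence between seconds 10 and 20 after thallium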
HEK293 Tl flux2 – parental HEK flux effect, counter-screen 2. shares compounds with Cl transport mod. HEK293 parental, thallium flux FluoZin-2 fluorescence slope. thallium flux slope at 10 µM. 33% of 3,700 active. AID 1718;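 active means thallium flux slope above the same plate's solvent-control mean plus 3 SD in both duplicate wells; inconclusive means duplicate wells that disagreed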;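 further: run without ouabain in cells lacking the KCC2 cotransporter; slope of fluorescence scaled to its starting value between 10 and 20 s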
S1P4 ag conf – confirmation of human S1P4 receptor agonists; shares compounds with S1P4 ag; S1P4 agonist cell-based reporter assay; activation, % at 4.98 µM; 7% of 740 active; AID 1523; in the data active means activation above about 12%;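 further: 0% = vehicle and 100% = full reference agonist response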
S1P1 agonist – human S1P1 agonism as S1P4 agonist counter-screen; shares compounds with S1P4 ag; S1P1 agonist cell-based assay, activation; activation, % at 4.98 µM; 4% of 740 active; AID 1563; in the data active means activation above about 21%;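 further: 0% = vehicle wells and 100% = reference agonist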
ROMK retest – human ROMK channel modulation, retest confirmation. shares compounds with ROMK mod. ROMK thallium flux, fluorescence ratio; stronger effect = lower value. normalized thallium flux (F/F0 slope) at 10 µM. 54% of 3,000 active;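 active means Flux at 10 µM at least 3 SD below or above vehicle control mean in one or both replicates; inconclusive means no clear call, values can overlap the other calls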
* marks the source's active call; other numbers are inactive results; ? = inconclusive; · = no result given. An excerpt weighted towards active compounds, which were near 5.1% of everything screened.

SMILES	ROMK mod	Cl transport mod	RAM network inh	S1P4 antag	S1P4 ag	S1P3 antagonist	RAM 5-FOA	ROMK retest	others
c1coc(-c2nnc3sc(Cc4cccs4)nn23)c1	0.22	·	0	-14	-1	·	·	·	KCC2 secondary=0.0061;KCC2 bumet counter=0.0048;KCC2 secondary2=0.028;HEK293 Tl flux=0.0078;KCC2 retest ouab=?;HEK293 Tl flux2=0.01
Cc1ccc(C2(CCNS(=O)(=O)c3ccc(C)cc3)CCOC(C(C)C)C2)cc1 (stereo unspecified)	·	-1.9	15*	-4	-3	1	5	0.061*
Cc1noc(NS(=O)(=O)c2ccc(N/C=C\C(=O)c3ccc(Br)cc3)cc2)c1C	6*	-1.1	12*	-27	-1	-17	3	0.099*
Cc1ccc(CSc2nc3sc(C)c(C)c3c(=O)n2Cc2ccco2)cc1	·	9.4*	17*	-31	2	·	3	·	KCC2 secondary=0.0073;KCC2 bumet counter=0.019*;KCC2 secondary2=0.039*;HEK293 Tl flux=0.024*;KCC2 retest ouab=0.031*;HEK293 Tl flux2=0.023*
CCOC(=O)c1[nH]c2ccc(OC)cc2c1C	-0.27	-0.05	4	-5	2	·	·	·
CCC1CCCCN1S(=O)(=O)c1ccc(S(=O)(=O)N(Cc2cccs2)C2CC2)cc1 (stereo unspecified)	·	-0.098	13*	1	1	20	2	?
COc1ccc(C(=O)CSc2nnc(CNC(=O)c3ccco3)n2C)cc1	-0.014	-0.028	0	9	-1	-13	·	·
CCN(CC)S(=O)(=O)c1ccc(OC)c(NC(=O)CSc2cc(C)ccc2C)c1	-3.2*	-1	15*	-11	0	-12	3	0.057*
Cc1cc(C)nc(N2CCN(C(=O)CCC(=O)Nc3nnc(C(C)C)s3)CC2)n1	0.13	2	·	14	0	-10	·	·
CCNC(=O)NC(=O)C(C)OC(=O)CNS(=O)(=O)c1c(Cl)cc(Br)cc1Cl (stereo unspecified)	-0.8	0.31	2	-12	1	-4	·	·
C/C(=N\NC(=O)c1nc2ccccn2c1C)c1ccco1	-0.86	0.21	2	-30	-2	6	·	·
Cc1ccc(NC(=O)c2oc3ccc(S(=O)(=O)N4CCC5(CC4)OCCO5)cc3c2C)cc1C	0.025	0.042	12*	3	49*	1	1	·	S1P4 ag conf=-2;S1P1 agonist=-5
COc1ccc(CNc2oc(COc3ccc(Cl)cc3)nc2C#N)cc1	-2.1*	-1.9	13*	1	3	·	3	0.073
O=C(O)c1cc(N2N=C(C(F)(F)F)/C(=C/C=C/c3ccco3)C2=O)ccc1Cl	-5.3*	-1.4	14*	-21	0	-13	6	0.049*
Cc1ccc(C(=O)Nc2ccccc2C(=O)N2CCOCC2)cc1[N+](=O)[O-]	·	6.9*	0	-12	2	7	·	·	KCC2 secondary=0.0065;KCC2 bumet counter=0.004;KCC2 secondary2=0.031;HEK293 Tl flux=0.0072;KCC2 retest ouab=0.018;HEK293 Tl flux2=0.0096
Cc1ccc(NC(=O)CS(=O)CC(=O)N(c2ccc(C)cc2)C(C)C(=O)NC2CCCCC2)cc1 (stereo unspecified)	·	1.7	1	-7	2	·	·	·
COc1ccc(CCNC(=S)NC(=O)c2c(-c3ccccc3Cl)noc2C)cc1OC	0.026	0.27	·	-4	1	-8	·	·
O=C(O)Cc1cc(I)c(Oc2ccc(O)c(I)c2)c(I)c1	·	-3.2	17*	-17	0	-5	2	0.12*
O=C1NC(=O)/C(=C/c2ccccc2OCc2ccccc2)S1	-0.066	-5.7*	2	-22	1	4	·	·	KCC2 secondary=0.0086;KCC2 bumet counter=0.0071;KCC2 secondary2=0.033;HEK293 Tl flux=0.0064;KCC2 retest ouab=0.015*;HEK293 Tl flux2=?
CCC(Sc1ncnc2sc(C)c(C)c12)C(=O)OC (stereo unspecified)	-1.9	·	1	-13	0	·	·	·	KCC2 secondary=0.026*;KCC2 bumet counter=0.056*;KCC2 secondary2=0.046*;HEK293 Tl flux=0.042*;KCC2 retest ouab=0.044*;HEK293 Tl flux2=0.036*
Nc1nc(Nc2ccccc2Br)nc(C(F)(F)F)n1	·	-0.17	3	-8	1	-18	·	·
COC(=O)c1cc(NC(=O)CN(c2ccccc2OC)S(=O)(=O)c2ccccc2)ccc1Cl	·	-2	1	-5	0	·	·	·
CCOC(=O)C1CCN(S(=O)(=O)C(F)(F)c2nc3ccccc3s2)CC1	-0.57	·	3	-8	2	·	1	·
Cc1cccc(/C=N/NC(=O)C(C)Nc2cccc3ccccc23)n1 (stereo unspecified)	0.09	·	1	4	-2	·	·	·	KCC2 secondary=0.0083;KCC2 bumet counter=0.0055;KCC2 secondary2=0.031;HEK293 Tl flux=0.0043;KCC2 retest ouab=0.018;HEK293 Tl flux2=0.011
Cc1ccc(N=c2oc3cc(O)ccc3cc2C(N)=O)cc1	·	0.67	27*	-55	35*	29	1	·	S1P4 ag conf=4;S1P1 agonist=2
O=C1N(Cc2ccc(F)cc2)CCN1c1ccc(F)cc1	0.31	-3.3*	1	6	1	-11	·	·	KCC2 secondary=0.0067;KCC2 bumet counter=?;KCC2 secondary2=0.03;HEK293 Tl flux=0.011*;KCC2 retest ouab=?;HEK293 Tl flux2=0.012
CCCCn1c(NS(=O)(=O)c2ccc(C)cc2)c(S(=O)(=O)c2ccccc2)c2nc3ccccc3nc21	·	-6.5*	12*	-3	0	-12	12	·	KCC2 secondary=0.009;KCC2 bumet counter=0.017*;KCC2 secondary2=0.033;HEK293 Tl flux=?;KCC2 retest ouab=?;HEK293 Tl flux2=0.011
O=C(/C=C/c1ccc(Br)cc1)N1CCN(c2cccc(C(F)(F)F)c2)CC1	·	0.25	12*	-15	-1	-17	3	0.077
CN1c2cccc3cccc(c23)N(C)C1(C)C	-0.061	0.66	4	1	-1	-10	·	·
COc1ccc(-c2nc(-c3ccncc3)no2)cc1OC	·	-1	1	-19	-1	-16	·	·
